# Source: PubChem
# The list is not random: actives were taken first. Their share in the collection is about 21%.
# DT40 TDP1 CPT: growth inhibition of DT40 Tdp1-/-;hTDP1 cells with camptothecin (screen for TDP1 inhibitors); chicken DT40 Tdp1-/-;hTDP1 cells + 20 nM CPT, ATP luminescence, 48 h; Potency, µM (highest dose often 46.2 µM), for inactives: at the top dose activity change, negative = growth inhibition, most hits filed as inhibitors; actives 12% (n = 420,000); AID 686979; also: potency is read from the fitted curve at half-maximal effect; % is scaled to controls: 0 for no effect and ±100 for the full control effect; nearly all actives have a fitted effect of over 55% in size
#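 Cell growth measured by CellTiter-Glo luminescence after a minimum 48 h, 37 C compound exposure with 20 nM CPT in Tdp1-knockout DT40 cells stably expressing hTDP1, seeded 400/well; qHTS titration format.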
# ClpP mod: qHTS Assay for Activators of ClpP | actives 1.9% (n = 340,000) | ATP-dependent Clp protease proteolytic subunit (Bacillus subtilis (strain 168)), P80244 | Potency, µM (doses to about 57.5 µM), for the others: at the highest dose activity change, negative = active | purified B. subtilis ClpP, FRET peptide cleavage, 20 min; active = well fitted falling curve with a large enough effect; inconclusive = small, poorly fitted or top-dose-only effect; inactive = no such curve, though single readings can be large or run the other way; also: potency is read from the fitted curve at half-maximal effect; the source files actives as falling curves though it sought activators and does not explain the sign; nearly all actives have a fitted effect of over 65% in size
#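 Buffer: 100 mM Tris/HCl pH8, 100 mM KCl, 0.05% low protease BSA, 2.5% glycerol, 0.01% Tween-20. ClpP 10 microg/mL final; 20 min RT; delta FRET normalized to ADEP and DMSO controls.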
# IL-1B inflam inh: inflammasome signaling inhibition, IL-1 beta readout; THP-1 LPS/ATP IL-1B secretion, AlphaLISA, 16 h; stronger effect = lower value; activity change, % at 57.5 µM; actives 4.7% (n = 360,000); in the data active = activity change below about -50%; inconclusive = mostly about -30% to -49%; also: % is scaled to controls: 0 for no effect and ±100 for the full control effect
#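 Secreted IL-1B measured by AlphaLISA bead assay after 16 h compound exposure of THP-1 cells; compounds (final up to 57.5 uM) added 1 h before LPS (250 ng/mL) and ATP (1.25 mM) stimulation; lower signal means less secretion.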
# DT40 TDP1 no CPT: qHTS for Inhibitors of human tyrosyl-DNA phosphodiesterase 1 (TDP1): qHTS in cells in absence of CPT; actives 15% (n = 420,000); Potency, µM (top dose mostly 46.2 µM), for inactives: top-dose activity change, negative = growth inhibition, usual class: inhibitors; DT40 Tdp1-/- hTDP1 cells, no CPT, ATP luminescence, 48 h; AID 686978, 2013; also: potency is read from the fitted curve at half-maximal effect; % is scaled to controls: 0 for no effect and ±100 for the full control effect; nearly all actives have a fitted effect of over 55% in size
#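 Stably hTDP1-transfected Tdp1-null chicken DT40 cells were treated with library compounds minus camptothecin and grown for at least 48 hr at 37 °C, after which cellular ATP was quantified by luminescence.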
# DRD3 agonist: D3 dopamine receptor (human) agonism | P35462 | D3R DiscoveRx beta-arrestin cells, luminescence, 90 min | max activation, % | actives 0.58% (n = 410,000); in the data active = max activation above about 30%; also: 0% is about no effect
# Target sequence (P35462 whole entry, looked up): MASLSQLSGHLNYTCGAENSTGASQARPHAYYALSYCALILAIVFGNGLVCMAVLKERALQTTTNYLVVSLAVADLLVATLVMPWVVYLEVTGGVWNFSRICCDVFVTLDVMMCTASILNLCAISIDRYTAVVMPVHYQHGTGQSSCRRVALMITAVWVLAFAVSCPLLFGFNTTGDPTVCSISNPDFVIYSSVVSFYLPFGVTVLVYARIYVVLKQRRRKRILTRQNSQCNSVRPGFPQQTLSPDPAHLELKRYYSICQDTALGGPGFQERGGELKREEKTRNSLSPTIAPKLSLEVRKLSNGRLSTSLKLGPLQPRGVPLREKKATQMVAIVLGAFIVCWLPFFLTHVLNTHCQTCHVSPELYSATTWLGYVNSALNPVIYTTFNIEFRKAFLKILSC
#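 Cells at 1500/well, incubated overnight, then treated with pinned compounds (dopamine as control) for 90 min at 37 degrees C. DiscoveRx reagent added for 30 - 60 minutes at room temperature; luminescence read.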
# D3 antag: antagonists of human D3 dopamine receptor. D3R cells, DiscoveRx beta-arrestin luminescence, antagonist mode; stronger effect = lower value. actives 2.5% (n = 360,000). max response, negative = inhibition, %. P35462; in the data active = max response below about -50%; inconclusive = no clear call, values can overlap the other calls; also: % is scaled to controls: 0 for no effect and ±100 for the full control effect
#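 Cells expressing the human receptor were seeded at 1500 cells/well, incubated overnight at 37 degrees C in 5% CO2, then exposed to library compounds with dopamine controls for 90 minutes at 37 degrees C before luminescent detection.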
# * marks the source's active call; other numbers are inactive results; ? = inconclusive; nt = no result given. Unless noted, calls follow the shape of the dose curve; as a rule, active = well fitted inhibition curve with a large enough effect; inconclusive = small, poorly fitted or top-dose-only effect; inactive = flat fitted curve, though single readings scatter.
SMILES,DT40 TDP1 CPT,ClpP mod,IL-1B inflam inh,DT40 TDP1 no CPT,DRD3 agonist,D3 antag
COc1cc(Cl)c(C)cc1NC(=O)c1ccc2c(Cl)c3c(nc2c1)CCC3,0.5%,-13.6%,nt,1.4%,-7.9,nt
COc1ccc(C(=O)NCCn2cc(SCC(=O)NCC3CCCO3)c3ccccc32)cc1OC (centres undefined),?,4.8%,2.7,?,1.7,3.4
CCOC(=O)c1[nH]cnc1N=Nc1c(O)ccc2ccccc12,5.17µM*,0.7%,43.3,5.8µM*,-6.0,-4.8
CN(C)S(=O)(=O)N1CCc2ccc(NC(=O)c3ccc(C(F)(F)F)cc3)cc2C1,16.4µM*,0.1%,?,23.1µM*,-14.0,-15.4
Cc1ccc(CNC(=O)C2CC(c3ccccc3F)=NO2)cc1 (centres undefined),?,-3.4%,60.5,16.4µM*,-2.4,6.8
O=[N+]([O-])c1nn(-c2ccccc2)[n+]([O-])c1N1CCN(c2ccccc2F)CC1,-18.4%,-3.4%,-7.1,-6.6%,-9.6,-22.3
CN(C)c1ccc(/C=N/NC(=O)c2ccc(-n3cnnn3)cc2)cc1,6.2%,1.2%,-17.1,-11.6%,-3.2,-20.7
CC1=C(C(=O)Nc2ccccc2)C(c2ccccc2Cl)n2ncc(C(=O)Nc3cccc(C)c3)c2N1 (centres undefined),?,?,nt,18.4µM*,-4.4,nt
CC(=O)N1CCc2cc(Br)cc(S(=O)(=O)CCC(=O)N3CCN(c4ccccn4)CC3)c21,-29.7%,nt,-22.4,-19.3%,-15.9,8.5
O=C(NCCNC(=O)c1ccccc1O)c1ccccc1O,?,-1.6%,21.7,-14.0%,-11.6,-9.5
Cc1cc(C)n2c(SCc3ccc(Cl)cc3Cl)nnc2n1,?,0.5%,-2.2,18.4µM*,5.9,-6.5
Oc1c(C(c2ccccc2)N2CCOCC2)ccc2ccccc12 (centres undefined),8.2µM*,-13.3%,-98.7*,9.2µM*,-1.7,-13.8
COc1cc2[nH]c(=O)n(Cc3ccc(C(=O)N4CCN(c5cc(Cl)ccc5C)CC4)cc3)c(=O)c2cc1OC,2.31µM*,-7.8%,nt,5.17µM*,-16.0,nt
Nn1c(SCc2ccccc2F)nnc1-c1ccccn1,-3.0%,-1.8%,-23.0,-21.8%,4.5,-10.9
CCCCCNC(=O)C(c1ccc(-c2ccccc2)cc1)n1c(=O)c(-c2ccccc2)nc2ccccc21 (centres undefined),?,?,51.6,?,5.4,23.8
COc1cc(OC)c(OC)cc1/C=N/Nc1nc2ccccc2[nH]1,2.5%,-10.9%,0.0,-21.6%,-6.6,0.0
COC(=O)N1CCCCC1c1cc(C(=O)N2CCOCC2)no1 (centres undefined),-14.3%,-1.5%,-15.7,-0.3%,-6.5,-4.5
O=C1OCCC1Sc1nnc(-c2ccccc2Br)n1Cc1ccccc1 (centres undefined),-1.1%,-2.0%,-54.0*,-0.4%,1.1,-24.6
CC1=CC(C)(C)Nc2ccc(OC(=O)C(C)N3C(=O)c4ccccc4C3=O)cc21 (centres undefined),2.06µM*,3.5%,0.0,2.59µM*,-9.2,-1.5
Cc1nn(Cc2cccc(C(=O)NC34CC5CC(CC(C5)C3)C4)c2)c(C)c1Br,?,-5.1%,-25.2,?,0.7,-14.8
COc1cc(NC(=O)CCl)ccc(=O)c1,13µM*,-4.7%,-13.8,18.4µM*,-2.4,-24.8
CCOc1ccc(NC(=O)c2sc3nc4c(cc3c2N)CCCCCC4)cc1,8.2µM*,4.4%,nt,?,-7.9,nt
CCOc1ccc(-c2nc(CCl)cs2)cc1,10.3µM*,3.5%,-1.5,?,2.4,-0.6
